# Assays:
# Assay in all cases: DAPPL (digital affinity profiling via proximity ligation, sequencing); 10 mM Tris-HCl pH 7.5, 50 mM NaCl, 1 mM DTT, 4% glycerol, room temperature, 30 min; GST-TFs on glutathione beads, 16-mer random dsDNA library, 0.1% formaldehyde crosslink after washing; high values mean tight binding
# FEV = target: T1, FEV (Homo sapiens, UniProt Q99581 1-238); conditions: protein: recombinant; tags: N-terminal GST; dsDNA, one strand shown
# T1 sequence: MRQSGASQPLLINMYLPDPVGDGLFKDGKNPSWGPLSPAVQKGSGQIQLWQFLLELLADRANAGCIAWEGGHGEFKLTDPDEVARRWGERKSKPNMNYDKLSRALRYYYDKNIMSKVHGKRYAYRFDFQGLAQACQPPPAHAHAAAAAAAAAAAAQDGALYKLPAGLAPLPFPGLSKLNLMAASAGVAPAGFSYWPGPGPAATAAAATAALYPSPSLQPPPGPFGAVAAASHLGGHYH
# Method in brief: (§1)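 In yeast, human transcription factors were expressed with a GST fusion, then pulled down on glutathione beads and given DNA barcodes. Pooled with a tag-only sample, they were exposed to 200 nmole of a 16-mer random double-stranded DNA library (Tris/NaCl/DTT/glycerol buffer, room temperature, 30 min), washed, crosslinked with 0.1% formaldehyde, proximity-ligated using BsaI/T4 ligase for 1 h at 37 °C, PCR-amplified and read on an Illumina NextSeq500. Each hexamer's frequency of reads for a factor, divided by the matching frequency for the tag-only sample, gives the binding signal.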
# ETV5 = ETV5 (Homo sapiens, UniProt P41161 1-510); conditions: protein: recombinant; tags: N-terminal GST; dsDNA, one strand shown
# Method in brief: as §1
# HSF1 = HSF1 (Homo sapiens, UniProt Q00613 1-529); conditions: protein: recombinant; tags: N-terminal GST; chain copies: 3; dsDNA, one strand shown
# Method in brief: as §1
# SPIC = target: T2, SPIC (Homo sapiens, UniProt Q8N5J4 1-248); conditions: protein: recombinant; tags: N-terminal GST; dsDNA, one strand shown
# T2 sequence: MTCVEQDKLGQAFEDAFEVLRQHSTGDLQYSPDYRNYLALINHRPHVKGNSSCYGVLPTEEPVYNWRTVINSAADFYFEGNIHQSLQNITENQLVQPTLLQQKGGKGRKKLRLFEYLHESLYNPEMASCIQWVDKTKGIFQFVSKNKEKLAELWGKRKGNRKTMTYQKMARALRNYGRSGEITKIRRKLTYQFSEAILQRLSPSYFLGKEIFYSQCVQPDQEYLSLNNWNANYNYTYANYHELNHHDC
# Method in brief: as §1
# ELF4 = ELF4 (Homo sapiens, UniProt Q99607 1-663); conditions: protein: recombinant; tags: N-terminal GST; dsDNA, one strand shown
# Method in brief: as §1
# ELK4 = target: T3, ELK4 (Homo sapiens, UniProt P28324-2 1-405); conditions: protein: recombinant; tags: N-terminal GST; dsDNA, one strand shown
# T3 sequence: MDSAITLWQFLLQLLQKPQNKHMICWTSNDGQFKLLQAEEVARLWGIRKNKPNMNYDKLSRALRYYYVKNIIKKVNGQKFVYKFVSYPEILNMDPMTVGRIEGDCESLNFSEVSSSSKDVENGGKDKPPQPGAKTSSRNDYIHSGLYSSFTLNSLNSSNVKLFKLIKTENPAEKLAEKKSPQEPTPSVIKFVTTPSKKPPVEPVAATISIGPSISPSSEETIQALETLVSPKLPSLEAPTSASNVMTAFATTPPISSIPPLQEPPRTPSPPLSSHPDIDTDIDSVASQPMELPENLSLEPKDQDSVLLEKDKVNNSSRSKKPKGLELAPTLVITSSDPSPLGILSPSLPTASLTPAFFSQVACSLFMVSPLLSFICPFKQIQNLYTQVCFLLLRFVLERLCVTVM
# Method in brief: as §1
# ETV2 = target: T4, ETV2 (Homo sapiens, UniProt O00321 1-342); conditions: protein: recombinant; tags: N-terminal GST; dsDNA, one strand shown
# T4 sequence: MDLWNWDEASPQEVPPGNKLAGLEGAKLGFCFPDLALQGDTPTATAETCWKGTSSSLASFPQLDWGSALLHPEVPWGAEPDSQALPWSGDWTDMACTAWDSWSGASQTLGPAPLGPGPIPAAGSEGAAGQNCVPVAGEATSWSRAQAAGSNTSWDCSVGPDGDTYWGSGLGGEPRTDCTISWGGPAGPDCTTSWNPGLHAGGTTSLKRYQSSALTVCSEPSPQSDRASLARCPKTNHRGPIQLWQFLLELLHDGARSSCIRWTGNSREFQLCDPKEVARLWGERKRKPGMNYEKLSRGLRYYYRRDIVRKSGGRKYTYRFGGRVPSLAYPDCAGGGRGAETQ
# Method in brief: as §1
# ELF3 = target: T5, ELF3 (Homo sapiens, UniProt P78545 1-371); conditions: protein: recombinant; tags: N-terminal GST; dsDNA, one strand shown
# T5 sequence: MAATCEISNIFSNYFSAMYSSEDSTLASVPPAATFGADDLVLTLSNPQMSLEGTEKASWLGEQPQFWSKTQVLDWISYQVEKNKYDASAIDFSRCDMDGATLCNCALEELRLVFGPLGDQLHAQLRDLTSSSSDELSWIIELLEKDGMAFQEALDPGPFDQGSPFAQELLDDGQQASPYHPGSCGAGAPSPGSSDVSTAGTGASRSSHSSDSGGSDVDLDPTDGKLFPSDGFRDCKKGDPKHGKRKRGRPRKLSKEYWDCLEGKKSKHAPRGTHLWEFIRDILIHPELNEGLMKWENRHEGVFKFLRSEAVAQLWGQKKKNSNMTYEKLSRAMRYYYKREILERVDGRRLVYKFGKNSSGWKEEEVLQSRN
# Method in brief: as §1
# CRX = CRX (Homo sapiens, UniProt O43186 1-299); conditions: protein: recombinant; tags: N-terminal GST; dsDNA, one strand shown
# Method in brief: as §1
# ETV1 = ETV1 (Homo sapiens, UniProt P50549 1-477); conditions: protein: recombinant; tags: N-terminal GST; dsDNA, one strand shown
# Method in brief: as §1
# Chain of CRX (O43186 whole entry): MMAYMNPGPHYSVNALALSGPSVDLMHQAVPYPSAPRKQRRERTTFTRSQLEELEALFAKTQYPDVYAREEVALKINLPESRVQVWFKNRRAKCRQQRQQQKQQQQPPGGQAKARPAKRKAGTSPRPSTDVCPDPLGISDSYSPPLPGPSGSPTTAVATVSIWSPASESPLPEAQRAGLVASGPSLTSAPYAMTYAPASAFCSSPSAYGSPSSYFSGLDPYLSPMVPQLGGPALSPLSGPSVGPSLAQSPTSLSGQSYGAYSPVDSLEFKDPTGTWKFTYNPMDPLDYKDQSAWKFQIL
# Chain of HSF1 (Q00613 whole entry): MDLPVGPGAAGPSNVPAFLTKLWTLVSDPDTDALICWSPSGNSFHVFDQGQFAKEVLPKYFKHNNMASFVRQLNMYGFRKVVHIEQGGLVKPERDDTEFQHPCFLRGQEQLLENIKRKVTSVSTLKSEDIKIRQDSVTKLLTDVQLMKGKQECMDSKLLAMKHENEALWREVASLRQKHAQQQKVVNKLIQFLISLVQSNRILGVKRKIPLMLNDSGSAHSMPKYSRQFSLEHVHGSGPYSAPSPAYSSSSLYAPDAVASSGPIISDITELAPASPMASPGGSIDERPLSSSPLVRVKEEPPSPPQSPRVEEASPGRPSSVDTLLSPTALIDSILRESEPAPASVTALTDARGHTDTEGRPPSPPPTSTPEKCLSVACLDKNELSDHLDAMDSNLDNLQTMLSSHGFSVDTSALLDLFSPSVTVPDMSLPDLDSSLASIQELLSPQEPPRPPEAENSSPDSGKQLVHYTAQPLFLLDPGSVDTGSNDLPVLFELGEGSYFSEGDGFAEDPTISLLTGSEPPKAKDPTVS
# Chain of ETV1 (P50549 whole entry): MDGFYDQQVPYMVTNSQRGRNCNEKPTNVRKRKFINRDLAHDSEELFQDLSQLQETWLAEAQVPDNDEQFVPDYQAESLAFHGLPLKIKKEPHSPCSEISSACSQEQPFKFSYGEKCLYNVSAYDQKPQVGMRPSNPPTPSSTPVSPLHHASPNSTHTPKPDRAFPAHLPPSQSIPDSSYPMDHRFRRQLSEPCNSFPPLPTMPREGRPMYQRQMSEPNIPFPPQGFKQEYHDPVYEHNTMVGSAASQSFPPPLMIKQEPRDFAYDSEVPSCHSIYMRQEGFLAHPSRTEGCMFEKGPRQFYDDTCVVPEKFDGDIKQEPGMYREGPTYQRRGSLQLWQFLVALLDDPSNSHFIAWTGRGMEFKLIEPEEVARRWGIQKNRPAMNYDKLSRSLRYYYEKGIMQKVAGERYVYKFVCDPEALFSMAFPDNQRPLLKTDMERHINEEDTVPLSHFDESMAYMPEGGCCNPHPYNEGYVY
# Chain of ELF4 (Q99607 whole entry): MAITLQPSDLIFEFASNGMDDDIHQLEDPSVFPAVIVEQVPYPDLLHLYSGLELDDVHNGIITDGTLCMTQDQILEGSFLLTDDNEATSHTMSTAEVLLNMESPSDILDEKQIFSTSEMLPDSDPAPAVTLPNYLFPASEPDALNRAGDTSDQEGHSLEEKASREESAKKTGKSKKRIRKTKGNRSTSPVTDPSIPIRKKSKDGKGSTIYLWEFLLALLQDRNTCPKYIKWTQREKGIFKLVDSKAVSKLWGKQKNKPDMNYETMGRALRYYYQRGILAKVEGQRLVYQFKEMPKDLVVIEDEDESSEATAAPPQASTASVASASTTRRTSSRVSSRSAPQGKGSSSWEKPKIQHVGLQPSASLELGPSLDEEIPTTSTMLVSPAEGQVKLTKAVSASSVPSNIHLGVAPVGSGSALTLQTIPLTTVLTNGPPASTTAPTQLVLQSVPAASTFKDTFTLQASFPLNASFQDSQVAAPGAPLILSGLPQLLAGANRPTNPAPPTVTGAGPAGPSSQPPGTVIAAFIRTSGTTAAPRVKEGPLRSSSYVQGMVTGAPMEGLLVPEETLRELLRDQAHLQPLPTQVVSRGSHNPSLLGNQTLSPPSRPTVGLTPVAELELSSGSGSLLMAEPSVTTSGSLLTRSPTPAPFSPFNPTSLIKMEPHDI
# Chain of ETV5 (P41161 whole entry): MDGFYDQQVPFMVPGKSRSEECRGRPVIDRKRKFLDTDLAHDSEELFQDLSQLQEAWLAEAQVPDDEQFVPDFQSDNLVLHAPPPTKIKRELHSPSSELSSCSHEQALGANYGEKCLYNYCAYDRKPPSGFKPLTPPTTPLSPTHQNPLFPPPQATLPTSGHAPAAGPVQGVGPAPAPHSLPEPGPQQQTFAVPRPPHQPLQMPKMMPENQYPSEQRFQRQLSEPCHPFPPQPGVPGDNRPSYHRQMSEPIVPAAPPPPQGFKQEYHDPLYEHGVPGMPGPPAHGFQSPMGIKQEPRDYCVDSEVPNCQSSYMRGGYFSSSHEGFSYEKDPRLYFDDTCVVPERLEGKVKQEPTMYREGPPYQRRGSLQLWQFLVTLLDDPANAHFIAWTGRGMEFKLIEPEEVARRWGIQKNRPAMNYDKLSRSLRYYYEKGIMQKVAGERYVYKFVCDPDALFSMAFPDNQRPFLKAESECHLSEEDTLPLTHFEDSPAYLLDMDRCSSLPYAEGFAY
sequence,measurement,setting,value
GCTAAT,binding signal,FEV,"1.18 fold enrichment (6-mer frequency, TF over GST control)"
same,binding signal,ETV5,"1.11 fold enrichment (6-mer frequency, TF over GST control)"
same,binding signal,HSF1,"1.72 fold enrichment (6-mer frequency, TF over GST control)"
same,binding signal,SPIC,"1.23 fold enrichment (6-mer frequency, TF over GST control)"
same,binding signal,ELF4,"1.27 fold enrichment (6-mer frequency, TF over GST control)"
same,binding signal,ELK4,"1.22 fold enrichment (6-mer frequency, TF over GST control)"
same,binding signal,ETV2,"1.24 fold enrichment (6-mer frequency, TF over GST control)"
same,binding signal,ELF3,"1.22 fold enrichment (6-mer frequency, TF over GST control)"
same,binding signal,CRX,"2.56 fold enrichment (6-mer frequency, TF over GST control)"
same,binding signal,ETV1,"1.14 fold enrichment (6-mer frequency, TF over GST control)"
